Laboratory results published in PubChem BioAssay AID1224921 (Broad Institute, 2016).
Screen size: about 1,400 compounds; about 350 (25%) were called active. Inconclusive results (about 2%) are left out. The rule behind the calls is not given here. The list is a sample of the results. Potency and affinity values are given separately.

Assay: C. difficile growth inhibition, confirmation, 4-point retest (AID 1224921);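 note: plate controls were DMSO wells for no effect and levofloxacin 16 µg/mL wells for full effect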
Conditions: Clostridioides difficile clinical isolate growth, OD600, 24 h, stronger effect = lower value; at 30 µM unless noted

Max activity, inactive:
C/C=C/c1cnc2c(c1)C(=O)N([C@H](C)CO)C[C@@H](C)[C@@H](CN(C)Cc1ccc(F)cc1)O2 -15% [at 0.5 µM], COc1ccccc1S(=O)(=O)N[C@H]1C=C[C@@H](CC(=O)N2CCCCC2)O[C@@H]1CO -9.97% [at 8 µM], CO[C@@H]1CN(C)C(=O)c2ccc(NC(=O)c3ccccc3F)cc2OC[C@H](C)N(CC2CC2)C[C@@H]1C -12.3% [at 8 µM], CCCC#Cc1ccc2c(c1)O[C@H](CN(C)Cc1cccnc1)[C@@H](C)CN([C@@H](C)CO)S2(=O)=O 13.7% [at 8 µM], CCCNC(=O)N1C[C@H](C)[C@H](OC)CN(C)C(=O)c2cc(NC(C)=O)ccc2OC[C@H]1C 4.83% [at 8 µM], CC(=O)N(C)C[C@@H]1Oc2ncc(C#Cc3ccc(F)cc3)cc2C(=O)N([C@@H](C)CO)C[C@@H]1C 32.1%, C/C=C/c1ccc2c(c1)O[C@H](CN(C)C(=O)Cc1ccncc1)[C@@H](C)CN([C@H](C)CO)S2(=O)=O -10.9% [at 8 µM], CCCN1C[C@@H](C)[C@@H](OC)CN(C)C(=O)c2cc(NC(=O)c3cccc(OC)c3)ccc2OC[C@@H]1C -16.1% [at 1.95 µM], COc1ccccc1C#Cc1ccc2c(c1)O[C@H](CN(C)Cc1cccnc1)[C@H](C)CN([C@@H](C)CO)S2(=O)=O 25.3%, Cc1ccccc1-c1ccc2c(c1)O[C@@H](CN(C)Cc1ccncc1)[C@@H](C)CN([C@H](C)CO)S2(=O)=O 49.5%, CO[C@H]1CN(C)C(=O)c2ccc(NC(=O)C3CC3)cc2OC[C@H](C)N(Cc2cncnc2)C[C@H]1C -10.1% [at 1.95 µM], CO[C@H]1CN(C)C(=O)c2ccc(NC(=O)Nc3ccccc3)cc2OC[C@@H](C)NC[C@H]1C -11.9%, CO[C@@H]1CN(C)C(=O)c2ccc(NC(=O)c3nc4ccccc4s3)cc2OC[C@@H](C)N(Cc2ccncc2)C[C@@H]1C 23.4%, CO[C@H]1CN(C)C(=O)c2ccc(NC(=O)Nc3ccccc3)cc2OC[C@H](C)NC[C@H]1C -20.9% [at 8 µM], CO[C@@H]1CN(C)C(=O)c2ccc(NC(=O)c3nc4ccccc4s3)cc2OC[C@H](C)N(Cc2ccncc2)C[C@@H]1C 26.2%, CO[C@@H]1CN(C)C(=O)c2ccc(NC(=O)Nc3ccccc3)cc2OC[C@H](C)NC[C@@H]1C -13.5% [at 8 µM], CO[C@@H]1CN(C)C(=O)c2ccc(NC(=O)Nc3ccccc3)cc2OC[C@H](C)NC[C@H]1C -11.5% [at 0.5 µM], COc1ccccc1S(=O)(=O)N[C@H]1C=C[C@H](CC(=O)N2CCCCC2)O[C@@H]1CO -11.2% [at 1.95 µM], C[C@H](NC(=O)C[C@@H]1C[C@@H]2c3cc(NC(=O)NC4CCCCC4)ccc3O[C@@H]2[C@@H](CO)O1)c1ccccc1 6.02% [at 8 µM], CO[C@H]1CN(C)C(=O)c2cc(NC(=O)c3cc(C)on3)ccc2OC[C@H](C)N(C(C)=O)C[C@H]1C -7.95% [at 1.95 µM], O=C(C[C@@H]1C[C@@H]2c3cc(NC(=O)Nc4ccc(C(F)(F)F)cc4)ccc3O[C@@H]2[C@@H](CO)O1)NCC1CC1 20.8% [at 35 µM], CC(C)[C@@H](C)NC(=O)N(C)C[C@@H]1OCc2ccccc2-c2ccccc2C(=O)N([C@H](C)CO)C[C@H]1C 47.6% [at 35 µM], CO[C@H]1CN(C)C(=O)c2cc(NC(=O)C3CCC3)ccc2OC[C@H](C)N(Cc2ccc(F)cc2)C[C@H]1C 14.5%, COc1ccc(-c2ccc([C@H]3[C@H](C#N)N(C(=O)NC4CCCCC4)[C@H]3CO)cc2)cc1 32.4%, C[C@@H]1CCCCO[C@H](CN(C)Cc2ccc3c(c2)OCO3)[C@H](C)CN([C@@H](C)CO)C(=O)c2cc(NC(=O)Nc3ccc(F)cc3)ccc2O1 23.7%, C[C@@H]1CN([C@H](C)CO)C(=O)c2cc(NC(=O)Nc3ccc(F)cc3)ccc2O[C@@H](C)CCCCO[C@H]1CN(C)Cc1ccc2c(c1)OCO2 -9.48%, C[C@H](CO)N1C[C@H](C)[C@H](CN(C)Cc2ccc3c(c2)OCO3)OCCCC[C@H](C)Oc2ccc(NC(=O)Nc3ccc(F)cc3)cc2C1=O -7.04% [at 0.5 µM], C[C@H](CO)N1C[C@H](C)[C@H](CN(C)Cc2ccc3c(c2)OCO3)OCCCC[C@H](C)Oc2ccc(NC(=O)Nc3ccc(C(F)(F)F)cc3)cc2C1=O 31.6% [at 0.5 µM], C[C@@H]1CN([C@H](C)CO)C(=O)c2cc(NC(=O)Nc3ccc(C(F)(F)F)cc3)ccc2O[C@@H](C)CCCCO[C@@H]1CN(C)Cc1ccc2c(c1)OCO2 29.4% [at 1.95 µM], C[C@@H]1CCCCO[C@H](CN(C)Cc2ccc3c(c2)OCO3)[C@@H](C)CN([C@H](C)CO)C(=O)c2cc(NC(=O)Nc3ccc(C(F)(F)F)cc3)ccc2O1 15.4% [at 1.95 µM], CC(C)CC#Cc1ccc2c(c1)O[C@@H](CN(C)CC1CCOCC1)[C@H](C)CN([C@@H](C)CO)S2(=O)=O 17.9%, CO[C@@H]1CN(C)C(=O)c2ccc(NC(=O)c3nc4ccccc4s3)cc2OC[C@@H](C)N(Cc2cccnc2)C[C@H]1C 33.1%, CC(C)CC#Cc1ccc2c(c1)O[C@H](CN(C)Cc1ccccc1F)[C@H](C)CN([C@H](C)CO)S2(=O)=O 28.2%, COc1ccccc1S(=O)(=O)N(C)C[C@H]1OCc2ccccc2-c2c(n(C)c3ccccc23)C(=O)N([C@@H](C)CO)C[C@H]1C 11.5%, C[C@@H]1CN([C@H](C)CO)S(=O)(=O)c2ccc(-c3ccccc3)cc2O[C@H]1CN(C)Cc1cccnc1 46%, CN1CCN(C(=O)C[C@@H]2C[C@@H]3c4cc(NC(=O)Nc5ccc(C(F)(F)F)cc5)ccc4O[C@@H]3[C@H](CO)O2)CC1 30.1%
